Compound activity from PubChem.
Pf growth 96h: Primary qHTS for delayed death inhibitors of the malarial parasite plastid, 96 hour incubation; actives 6.9% (n = 320,000); P. falciparum luciferase reporter growth, 96 h; Potency, µM (top dose mostly 28.7 µM), inactives show at the top dose activity change, negative = inhibition, usual class: inhibitors; note: potency is the fitted concentration of half-maximal effect; % is set by controls: 0 for no effect and ±100 for the full control effect
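Two-generation exposure (96 h) targets delayed-death phenotype. Reporter parasites carrying integrated firefly luciferase, in red cells at 2% hematocrit and 0.05% parasitemia final, kept at 37 C, 5% CO2; luminescence loss indicates inhibition.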
LmPK inhibitor: qHTS Assay for Inhibitors of Leishmania Mexicana Pyruvate Kinase (LmPK); Q27686; purified LmPK, Kinase-Glo ATP luminescence, 1 h; Potency, µM (highest dose often 57.5 µM), without a hit: at the top dose activity change, negative = inhibition, hits mostly inhibitors; actives 0.37% (n = 290,000); AID 1721, 2009; note: potency is the fitted concentration of half-maximal effect; % is set by controls: 0 for no effect and ±100 for the full control effect
Target sequence (Q27686 whole entry, looked up): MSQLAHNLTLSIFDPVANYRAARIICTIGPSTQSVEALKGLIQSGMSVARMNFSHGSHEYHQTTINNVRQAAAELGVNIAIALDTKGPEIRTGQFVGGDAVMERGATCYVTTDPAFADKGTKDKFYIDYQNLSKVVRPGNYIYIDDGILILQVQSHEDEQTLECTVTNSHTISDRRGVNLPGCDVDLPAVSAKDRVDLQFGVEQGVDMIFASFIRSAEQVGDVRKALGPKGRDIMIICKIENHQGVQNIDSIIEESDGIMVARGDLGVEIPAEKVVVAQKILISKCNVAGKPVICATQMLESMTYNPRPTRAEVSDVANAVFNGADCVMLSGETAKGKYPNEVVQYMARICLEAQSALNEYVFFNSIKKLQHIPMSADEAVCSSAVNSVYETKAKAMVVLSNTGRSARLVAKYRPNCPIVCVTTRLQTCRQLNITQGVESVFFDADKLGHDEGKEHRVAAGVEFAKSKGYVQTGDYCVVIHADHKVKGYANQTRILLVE
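qHTS format; LmPK 0.1 nM; substrates PEP 0.5 mM and ADP 0.1 mM. One-hour room-temperature incubation, then coupled luciferase luminescence; 0.5 nM enzyme wells mark activation.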
Cycloheximide cs: Cycloheximide Counterscreen for Small Molecule Inhibitors of Shiga Toxin; cell reporter, cycloheximide protein synthesis inhibition counterscreen; max response, %; actives 12% (n = 300,000); in the data active = max response mostly above about 13%, no sharp cut-off; inactive = mostly below about 14%; note: read at 38.3 µM for the half of the compounds with a filed dose; 0% is about no effect
Shiga inhibitor: A qHTS for Small Molecule Inhibitors of Shiga Toxin; Vero cells, Shiga toxin protein synthesis inhibition reporter; inhibition, % at 38.7 µM; actives 9.2% (n = 290,000); AID 2315, 2010; in the data active = inhibition mostly above about 28%, no sharp cut-off; inactive = mostly below about 43%; note: 0% is about no effect
Pf growth 48h: Primary qHTS for delayed death inhibitors of the malarial parasite plastid, 48 hour incubation; P. falciparum luciferase growth in erythrocytes, 48 h; Potency, µM (doses to about 28.7 µM), inactives show top-dose activity change, negative = inhibition, most hits filed as inhibitors; actives 5.9% (n = 310,000); note: potency is the fitted concentration of half-maximal effect; % is set by controls: 0 for no effect and ±100 for the full control effect
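Growth was read as firefly luciferase luminescence after a 48 h, 37 C, 5% CO2 exposure of compounds to reporter-bearing P. falciparum cultures (0.1% parasitemia, 2% hematocrit final) in Albumax-supplemented RPMI 1640.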
* hit, by the source's call; [ ] = remark or other dose. An excerpt weighted towards active compounds, which were near 22% of everything screened. Unless noted, calls come from the whole dose curve; as a rule, active = well fitted inhibition curve with a large enough effect; inconclusive = small, poorly fitted or top-dose-only effect, or another doubt; inactive = no such curve, though single readings can be large or run the other way.

Results for COCCn1c(SCC(=O)N2CCC(C)CC2)nc2c(c1=O)SCC2 ?
Pf growth 96h: -25%; LmPK inhibitor: -3%; Cycloheximide cs: -4; Shiga inhibitor: -18; Pf growth 48h: -29%

What do the screens show for `CC(=O)Nc1sc2c(c1C#N)CCC2`?
Pf growth 96h: 12%; LmPK inhibitor: 2%; Cycloheximide cs: 11; Shiga inhibitor: -1; Pf growth 48h: 478%

How did [O][C@H]1[C@@H](O)[C@@H](CO)O[C@@H](O[C@@H]2[C@@H]3OC[C@H]2O[C@H](O[C@@H]2[C@@H](O)[C@H](C[C@@H]4[C@@H]5OC[C@H]4O[CH][C@@H]5O)O[C@H](CO)[C@@H]2OS(=O)(=O)O)[C@@H]3OS(=O)(=O)O)[C@@H]1O do in these assays?
Cycloheximide cs: -13; Shiga inhibitor: 19

What do the screens show for `CC(=O)c1cccc(OCc2cc(C(=O)N(C)Cc3cnccn3)no2)c1`?
Pf growth 96h: -21%; LmPK inhibitor: 2%; Cycloheximide cs: 51*; Shiga inhibitor: 88*; Pf growth 48h: inconclusive

How did Cc1c(C(=O)N/N=C/c2cccc(O)c2)nnn1-c1nonc1N do in these assays?
Pf growth 96h: 13µM*; LmPK inhibitor: 8%; Cycloheximide cs: 12; Shiga inhibitor: 1; Pf growth 48h: inconclusive

How did CCCCOc1cccc(NC(=O)CSc2nncn2C)c1 do in these assays?
Pf growth 96h: 163%; LmPK inhibitor: -1%; Cycloheximide cs: -1; Shiga inhibitor: 16; Pf growth 48h: 27%

How did COC(=O)c1sccc1N/N=C/c1cccc(OC)c1O do in these assays?
Pf growth 96h: 85%; LmPK inhibitor: -20%; Cycloheximide cs: 19*; Shiga inhibitor: 50; Pf growth 48h: 281%

How did CCCN1C2CCCC1CC(NC(=S)Nc1cc(C)cc(C)c1)C2 (configuration not stated) do in these assays?
Pf growth 96h: inconclusive; LmPK inhibitor: 4%; Cycloheximide cs: 1; Shiga inhibitor: -17; Pf growth 48h: inconclusive

What do the screens show for `COc1cccc(NC(=O)NC2CCCc3ccccc32)c1` (configuration not stated)?
Pf growth 96h: inconclusive; LmPK inhibitor: 2%; Cycloheximide cs: 6; Shiga inhibitor: 3; Pf growth 48h: 0%

What do the screens show for `COc1ccccc1CNC(=O)COC(=O)c1nccnc1N`?
Pf growth 96h: 11%; LmPK inhibitor: 0%; Cycloheximide cs: -1; Shiga inhibitor: -12; Pf growth 48h: 22%

What do the screens show for `CC(C)(C)NS(=O)(=O)c1ccc(NC(=O)C2CC(=O)N(CCc3ccc(F)cc3)C2)cc1` (configuration not stated)?
Pf growth 96h: -26%; LmPK inhibitor: -1%; Cycloheximide cs: -2; Shiga inhibitor: 19; Pf growth 48h: inconclusive

What do the screens show for `COCCN(CCOc1cc(C)cc(C)c1)Cc1ccc(Cl)cc1`?
Pf growth 96h: inconclusive; LmPK inhibitor: -2%; Cycloheximide cs: -1; Shiga inhibitor: -4; Pf growth 48h: inconclusive

What do the screens show for `CN(CCCCCCCCC(=O)/C=N/O)Cc1ccccc1`?
Pf growth 96h: 2.6µM*; LmPK inhibitor: 7%; Cycloheximide cs: -6; Shiga inhibitor: -7

Results for COc1ccc(NC(=O)c2cc3ccccc3cc2OC)cc1 ?
Pf growth 96h: 76%; LmPK inhibitor: 0%; Cycloheximide cs: 29*; Shiga inhibitor: 69; Pf growth 48h: inconclusive

How did COC(=O)c1c(-c2ccc(C)cc2)csc1NC(=S)NC(=O)c1cc(OC)cc(OC)c1 do in these assays?
Pf growth 96h: 8.3µM*; LmPK inhibitor: 2%; Cycloheximide cs: -4; Shiga inhibitor: 7; Pf growth 48h: inconclusive

Results for O=C(NCC(=O)N1CCC(Cc2ccccc2)CC1)c1ccc(Cl)cc1 ?
Pf growth 96h: 13µM*; LmPK inhibitor: -10%; Cycloheximide cs: 1; Shiga inhibitor: 7; Pf growth 48h: 0%

What do the screens show for `O=C(Nc1nnc(S(=O)(=O)N2CCN(c3ccc(F)cc3)CC2)s1)c1ccco1`?
Pf growth 96h: 4%; LmPK inhibitor: -6%; Cycloheximide cs: -9; Shiga inhibitor: -7; Pf growth 48h: -29%

Results for Cc1cc2oc(=O)cc(CN3CCCCC3C)c2cc1C (configuration not stated) ?
Pf growth 96h: 9.3µM*; LmPK inhibitor: -4%; Cycloheximide cs: -1; Shiga inhibitor: 1; Pf growth 48h: 10µM*

How did O=C(NCc1ccc(-c2nc3ccccc3s2)cc1)c1cc2ccccc2o1 do in these assays?
Pf growth 96h: inconclusive; LmPK inhibitor: 4%; Cycloheximide cs: 20*; Shiga inhibitor: 48*; Pf growth 48h: 43%

How did O=C(Nc1ccc2nc3n(c(=O)c2c1)CCCC3)c1cccc(F)c1 do in these assays?
Pf growth 96h: 115%; LmPK inhibitor: 1%; Cycloheximide cs: 42*; Shiga inhibitor: 39*; Pf growth 48h: 0%

Results for O=C(Cc1cccc(C(F)(F)F)c1)NCc1cccnc1 ?
Pf growth 96h: 2%; LmPK inhibitor: -2%; Cycloheximide cs: -1; Shiga inhibitor: -8; Pf growth 48h: 0%

Results for NC(=O)CSc1nnc(CNc2ccc(F)cc2)n1CC1CCCO1 (configuration not stated) ?
Pf growth 96h: 6%[5.75 µM]; LmPK inhibitor: 1%; Cycloheximide cs: -5; Shiga inhibitor: -6; Pf growth 48h: 25%

How did N=C1C(c2nc3ccccc3s2)=C(O)CN1c1ccccc1 do in these assays?
Pf growth 96h: 13%; LmPK inhibitor: 4%; Cycloheximide cs: 33*; Shiga inhibitor: 39; Pf growth 48h: 29%

Results for NNc1nc(-c2ccccc2)cs1 ?
Pf growth 96h: inconclusive; LmPK inhibitor: -3%; Cycloheximide cs: 34*; Shiga inhibitor: 93; Pf growth 48h: 36%

Results for Cn1c(/C=C/c2ccc(Br)cc2)c([N+](=O)[O-])c(=O)n(C)c1=O ?
Pf growth 96h: 33%; LmPK inhibitor: 5%; Cycloheximide cs: -3; Shiga inhibitor: -9; Pf growth 48h: 9.3µM*

How did Cc1cc2ccccn2c1C(=O)c1ccc([N+](=O)[O-])cc1[N+](=O)[O-] do in these assays?
Pf growth 96h: -26%; LmPK inhibitor: 0%; Cycloheximide cs: -2; Shiga inhibitor: -9; Pf growth 48h: inconclusive

How did C[C@@H]1CN(C(=O)c2cc(COc3cccc(C(F)(F)F)c3)on2)C[C@H](C)O1 do in these assays?
Pf growth 96h: 8%; LmPK inhibitor: -10%; Cycloheximide cs: 19; Shiga inhibitor: -12; Pf growth 48h: inconclusive

Results for COc1ccc(OC)c(NC(=O)/C=C/c2ccc(S(=O)(=O)N3CCOCC3)cc2)c1 ?
Pf growth 96h: 2.9µM*; Pf growth 48h: 12µM*

Results for COCCN(CCOC)c1ncnc2c1cnn2-c1ccc(Cl)cc1 ?
Pf growth 96h: 0%; LmPK inhibitor: 2%; Cycloheximide cs: 60*; Shiga inhibitor: 76*; Pf growth 48h: 107%

What do the screens show for `O=C(Cc1cccs1)N=Nc1c(O)[nH]c2ccccc12`?
Pf growth 96h: inconclusive; LmPK inhibitor: 0%; Cycloheximide cs: 56*; Shiga inhibitor: 85*; Pf growth 48h: inconclusive

What do the screens show for `O=c1oc2ccccc2cc1-c1nc(-c2cccs2)cs1`?
Pf growth 96h: 36%; LmPK inhibitor: 5%; Cycloheximide cs: 14*; Shiga inhibitor: 37
